Compound activity: PubChem BioAssay, National Center for Advancing Translational Sciences (NCATS)
Hits are enriched below; roughly 9.4% of the tested compounds scored in any of these assays.
ELG1 DNA repair = ELG1-dependent DNA repair inhibition; HEK293T ELG1-luciferase reporter, luminescence, 16 h; DNA damage induced by 5-fluorouridine; Potency, µM (highest dose often 46.1 µM), inactives show at the top dose activity change, negative = inhibition, hits mostly inhibitors; 330,000 tested, 2.3% active; AID 504467; further: on the % scale 0 is the no-effect control and ±100 the full control effect; nearly all actives have a fitted effect of over 55% in size
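Luminescence from the luciferase reporter, measured 30 min after ONE-Glo reagent at room temperature, was the read-out. Beforehand, 2,000 cells per well were exposed for 16 hr at 37 °C to 5-fluorouridine together with compound or vehicle.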
NPC1 prom act = NPC1 promoter activation. Huh7 NPC1 promoter luciferase reporter, 24 h. Potency, µM (series often up to 9.22 µM), without a hit: top-dose activation, hits mostly activators. 320,000 tested, 2.4% active. AID 485313; further: % of control where 0% means no effect; nearly all actives have a fitted effect of over 60% in size
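Luminescence from an NPC1 promoter-driven luciferase reporter in stably transfected Huh7 cells was measured after 24 h compound treatment at 37 °C, followed by 10 min ambient incubation with luciferase detection reagent.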
Rab9 promoter act = activates the Rab9 promoter; Huh7 Rab9 promoter-luciferase reporter, luminescence, 24 h; 320,000 tested, 2.8% active; Potency, µM (titrated, usually from 9.22 µM), without a hit: top-dose activation, negative = inhibition, usual class: activators; AID 485297; further: % of control where 0% means no effect; nearly all actives have a fitted effect of over 60% in size
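Cells were plated at 1500 per well in reduced-serum medium with 10% FBS and left 2 h. Compound in DMSO was then added for 24 h at 37 °C. Reporter signal was read by luminescence after 10 min with luciferase detection reagent.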
FLuc counter = firefly luciferase modulation, counter-screen for miR-21 project; P08659; AID 588342; purified FLuc, Km substrates, luminescence inhibition; 360,000 tested, 6.9% active; Potency, µM (highest dose often 57.5 µM), without a hit: at the top dose activity change, negative = inhibition, hits mostly inhibitors;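 further: plate controls were vehicle for no effect and reference inhibitor for full effect; nearly all actives have a fitted effect of over 55% in size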
Target sequence (P08659 whole entry, looked up): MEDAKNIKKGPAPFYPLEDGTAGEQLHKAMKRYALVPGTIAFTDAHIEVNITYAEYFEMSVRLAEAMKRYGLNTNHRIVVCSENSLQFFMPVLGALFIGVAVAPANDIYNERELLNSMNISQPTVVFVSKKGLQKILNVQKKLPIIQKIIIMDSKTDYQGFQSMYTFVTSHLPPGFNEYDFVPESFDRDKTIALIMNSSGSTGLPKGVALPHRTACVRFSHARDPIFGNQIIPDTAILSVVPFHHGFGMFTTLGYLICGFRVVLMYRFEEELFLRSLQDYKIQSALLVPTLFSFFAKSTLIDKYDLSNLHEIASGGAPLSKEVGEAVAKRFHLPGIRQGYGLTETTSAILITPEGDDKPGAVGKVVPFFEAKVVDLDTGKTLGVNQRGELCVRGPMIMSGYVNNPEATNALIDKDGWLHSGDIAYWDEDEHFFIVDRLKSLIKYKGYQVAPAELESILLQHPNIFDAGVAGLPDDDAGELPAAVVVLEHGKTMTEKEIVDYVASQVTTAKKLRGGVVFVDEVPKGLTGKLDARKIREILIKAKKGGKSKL
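Purified P. pyralis luciferase (10nM final) with 10uM D-luciferin and 10uM ATP (Km levels) in 50mM Tris acetate pH 7.5, 10mM Mg acetate, 0.01% Tween-20, 0.05% BSA; qHTS 6-point titration, ~60 µM downward; luminescence read.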
SMN2 splice up = enhancers of SMN2 splice variant expression | HEK293 SMN2-luciferase splicing reporter, luminescence, 30-36 h | Potency, µM (titrated, usually from 46.1 µM), for inactives: at the highest dose activity change, positive = activation, actives largely listed as activators | 210,000 tested, 2.8% active; further: % of control where 0% means no effect; nearly all actives have a fitted effect of over 55% in size
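qHTS luciferase splicing reporter: luminescence rises when SMN2 exon 7 is included in transfected HEK293 cells. Compound exposure lasted 30-36 h at 37C, with 4.5 mM final sodium butyrate as control, followed by a ONE-Glo read.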
ELG1 genotoxic = induces genotoxicity in HEK293T cells with luciferase-tagged ELG1 | Potency, µM (series often up to 46 µM), for the others: top-dose activity change, positive = activation, hits mostly activators | 330,000 tested, 1.3% active | HEK293T ELG1-luciferase reporter, luminescence, 16 h; further: % of control where 0% means no effect; nearly all actives have a fitted effect of over 60% in size
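Reporter readout depends on ELG1 protein level, which increases with genetic stress. After 16 hr compound exposure at 37 °C, luciferase activity was quantified using ONE-Glo.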
The depositor's hits bear a star; ? = inconclusive; . = no result given; [ ] = remark or other dose. The call rests on the fitted dose curve; in most records, active means well fitted curve in the direction sought with a large enough effect; inconclusive means small, poorly fitted or top-dose-only effect, or another doubt; inactive means no such curve, though single readings can be large; an effect the other way counts as inactive or inconclusive. Potency means the concentration at half of the fitted maximal effect.

SMILES	ELG1 DNA repair	NPC1 prom act	Rab9 promoter act	FLuc counter	SMN2 splice up	ELG1 genotoxic
O=C(Oc1ccc2ccccc2c1Cl)N1CCCC1	?	2.8µM*	2µM*	12µM*	13µM*	2.1µM*
Cc1ccc2nc3c(cc2c1)CC1(C(=O)N(C)C(=O)N(C)C1=O)C1CCCCN31 (centres undefined)	?	?	27%	5.4µM*	?	?
C[C@H]1CCC[C@H](O)CCCCCc2cc(O)cc(O)c2C(=O)O1	7.3µM*	2%	6%	3%	-47%	-38%
O=C(c1ccccc1)C(CN1CCCC1)c1ccccc1 (centres undefined)	18µM*	-18%	-35%	-2%	-91%	-12%
CCN(CC)S(=O)(=O)c1cc(NC(=O)C(C)N2CC=C(c3ccccc3)CC2)ccc1C (centres undefined)	15µM*	-7%	-6%	2%	-60%	2%
N[C@H](Cc1ccc2oc3cc(=O)c4ccccc4c-3nc2c1)C(=O)O	.	.	.	.	1%[9.22 µM]	.
CN1CCN(c2nc(N)cc(=O)[nH]2)CC1	6%	-1%	-5%	2%	.	0%
O=C(C1CCC(=O)N1Cc1ccc(F)cc1)N1CCC2(CC1)OCCO2 (centres undefined)	13%	2%	9%	6%	5%	0%
CC(=O)O/C(=C1/C[C@H]2[C@@H]3CC=C4C[C@@H](OC(C)=O)CC[C@]4(C)[C@@H]3CC[C@]2(C)C1=O)C(F)(F)F	.	.	.	.	-3%[9.22 µM]	.
COc1ccc2cc1Oc1ccc(cc1)CC1c3cc(c(OC)cc3CCN1C)Oc1c(OC)c(OC)cc3c1C(C2)N(C)CC3 (centres undefined)	.	.	.	.	-21%	.
COc1ccc(-c2nnc3sc(C4CCCCC4)nn23)cc1OC	18µM*	1%	-6%	?	-1%	-8%
Cc1ccccc1NP(=O)(Oc1ccccc1F)Oc1ccccc1F	23µM*	-2%	-1%	-1%	2%	-6%
O=C1NC(=S)N(C2CC2)C(=O)/C1=C/c1ccc2c(c1)CCN2CCCCl	28%	0%	-1%	19µM*	-21%	?
CC(C)(C)c1cc(C#N)cc(Br)c1OP(=O)(Oc1c(Br)cc(C#N)cc1C(C)(C)C)c1ccccc1	.	.	.	.	-5%[9.22 µM]	.
Oc1cccc(/C=N/NP(=S)(c2ccccc2)c2ccccc2)c1	-20%	1%	-3%	24µM*	-14%	3%
O=C(C[C@H](c1ccccc1)c1c(O)c2ccccc2oc1=O)c1ccccc1	.	.	.	.	-4%[9.22 µM]	.
CCC1(CCSC(=N)N)C(=O)NC(=O)NC1=O	.	.	.	.	1%[9.22 µM]	.
O=C(Oc1ccc(S(=O)(=O)F)cc1F)c1ccccc1Cl	.	.	.	.	-7%[9.22 µM]	.
NC1=C(Br)C(=O)c2ccccc2C1=O	23µM*	-37%	-37%	?	.	-10%
O=C(Nc1ccccc1)c1cccn(Cc2ccccc2)c1=O	0%	16%	4µM*	24µM*	-46%	?
C[C@@H]1O[C@@H](O[C@H]2C[C@@H](O)[C@]3(CO)[C@H]4[C@H](O)C[C@]5(C)[C@@H]([C@@H]6COC(=O)C6)CC[C@]5(O)[C@@H]4CC[C@]3(O)C2)[C@H](O)[C@H](O)[C@H]1O	.	.	.	.	-94%	.
O=C(c1ccccc1F)N1CCN(Cc2nc3sc4c(c3c(=O)[nH]2)CCCC4)CC1	16µM*	3%	-1%	-1%	.	0%
O=C(Cc1c(O)c2ccccc2oc1=O)c1ccc(F)cc1	?	?	?	3µM*	.	11%
CC(C)OP(=O)(Oc1ccc(C(O)C(Cl)(Cl)Cl)cc1)OC(C)C (centres undefined)	18µM*	0%	-17%	-1%	.	-6%
CC(C)CCn1c(N)c(C(=O)NCc2cccs2)c2nc3ccccc3nc21	6.5µM*	-1%	8%	3%	-12%	-8%
SMILES	ELG1 DNA repair	NPC1 prom act	Rab9 promoter act	FLuc counter	SMN2 splice up	ELG1 genotoxic
C=CCBr	.	.	.	.	-3%	.
CCN(CC)c1ccc(C=C2C(=O)NC(=S)NC2=O)cc1	15%	-5%	-9%	19µM*	.	?
COc1ccccc1N=Cc1c(O)n(C)c(=O)n(C)c1=O	?	5%	12%	7.6µM*	-13%	17%
Cc1ccc(Cn2cccc(C(=O)Nc3ccc4c(c3)OCCO4)c2=O)cc1	.	.	.	8.5µM*	.	.
Cc1ccc(Cn2cccc(C(=O)Nc3ccc4c(c3)OCO4)c2=O)cc1	.	.	.	-17%	.	.
CCOc1ccc(OC(=O)c2ccc3c(=O)n4c(nc3c2)CCC4)cc1	-3%	-1%	-3%	12µM*	.	-4%
CN1C(=O)/C(=C\c2ccc(N3CCCCC3)o2)C(=O)NC1=S	?	2.5µM*	1.6µM*	8.5µM*	7.1µM*	5.8µM*
CCC(C(=O)O)C1CCC(C)C(C(C)C(O)C(C)C(=O)C(CC)C2OC3(C=CC(O)[C@@]4(CC[C@](C)(C5CC[C@@](O)(CC)C(C)O5)O4)O3)C(C)CC2C)O1 (some centres undefined)	.	.	.	.	-50%	.
O=C(O)[C@H]1[O][Sb][O][C@@H](C(=O)O)C1O (some centres undefined)	.	.	.	.	-5%[9.22 µM]	.
Cc1cccc(-n2c(=S)[nH]c3ccccc3c2=O)n1	-16%	1%	3%	-1%	-19%	18%
CCNCCC1(CC)C(=O)NC(=O)NC1=O	.	.	.	.	-3%[9.22 µM]	.
O=C(CNC(=O)c1ccc(Cl)cc1)OCC(=O)c1ccc2c(c1)OCCO2	?	-2%	2%	21µM*	11%	-7%
NS(=O)(=O)C[C-]1C=C[CH]([Sb-]([Cl])([Cl])([Cl])([Cl])[Cl])C=C1.c1ccncc1 (centres undefined)	.	.	.	.	3%[9.22 µM]	.
C/C(=N\NC(=O)c1ccccc1Cl)c1c(O)n(C2CCCCC2)c(=O)[nH]c1=O	6%	1%	-1%	-2%	.	0%
CC(=O)[O-].CC(=O)[O-].O.O.O.[Pb+2]	.	.	.	.	2%	.
O=C(/C=C/c1c[nH]c2ccccc12)c1c(O)n(CCc2ccccc2)c(=O)[nH]c1=O	?	-1%	-3%	13µM*	.	0%
CC(C)CC(NS(=O)(=O)c1ccc2c(c1)oc(=O)n2C)C(=O)N1CC=C(c2ccccc2)CC1 (centres undefined)	?	-2%	5%	-1%	-10%	-8%
CCc1ccc(N2C(=O)NC(=O)C(CCc3ccncc3)(CCc3ccncc3)C2=O)cc1	?	-5%	-3%	-2%	5%	0%
ClCCCCl	.	.	.	.	13%	.
C[C@H](CO)N1C[C@H](C)[C@@H](CN(C)C(=O)NC2CCCCC2)Oc2c(NC(=O)Nc3ccc4c(c3)OCO4)cccc2C1=O	15µM*	.	.	.	.	-2%
O=C(NCP(=O)(O)O)c1cccnc1	.	.	.	.	-3%[9.22 µM]	.
O=C(Cn1ncc2c3ccccc3n(Cc3ccc(F)cc3)c2c1=O)N1CCC2(CC1)OCCO2	21µM*	-3%	7%	-1%	-34%	-11%
Cc1nc2c(=O)n(C)c(=O)nc-2n(C)n1	1.8µM*	-42%	-35%	0%	-75%	-14%
CN1C(=O)/C(=C/c2ccc(N3CCCCCC3)o2)C(=O)NC1=S	?	2.2µM*	1.4µM*	4.8µM*	11µM*	21µM*
Cc1ccc(N)c(C(=O)c2ccc(Br)cc2)c1	-3%	1%	4%	-16%	.	-1%
ClC(Cl)Br	.	.	.	.	17%	.
c1ccc(CCN2CCOCC2)nc1	.	.	.	.	-20%[9.22 µM]	.
CCc1ccc(N2C(=O)NC(=O)/C(=C\c3cccn3CCOc3ccc(C(C)C)cc3)C2=O)cc1	?	-11%	?	-1%	-65%	10µM*
